The nature of assay [1]: antimalarial activity against Dd2 strain (AID 2302;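 active = growth inhibition above 50% at the single 2 µM test dose, taken to imply half-maximal potency below 2 µM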;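 also: 0% = DMSO untreated growth and 100% = chloroquine plus artemisinin killed control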). To be noted: P. falciparum Dd2 in RBCs, LDH growth readout, 72 h; at 2 µM; active compounds read high.
A short description of assay [2]: HepG2 cytotoxicity, primary screen, cytotoxicity control for P. falciparum antimalarial project, cell-based, ATP luminescence (AID 2303;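 active = inhibition above 50%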;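 also: 0% = DMSO wells and 100% = digitonin-killed cells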). Particulars: HepG2 viability, 24-48 h, at 10 µM, active compounds read high.
The target in assay [3] is L-lactate dehydrogenase (Plasmodium falciparum (isolate CDC / Honduras)) (UniProt Q27743). Put plainly: PfLDH activity inhibition – cell lysate, 3D7 strain, counter-screen for P. falciparum growth inhibition project (AID 2304).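 Also: 0% = vehicle and 100% = reference inhibitor.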 Particulars: P. falciparum 3D7 crude extract, LDH APAD/NBT absorbance; at 2 µM; active compounds read high. Background: Counterscreens check selectivity or assay interference.
Chain of L-lactate dehydrogenase (Plasmodium falciparum (isolate CDC / Honduras)) (Q27743 whole entry, looked up): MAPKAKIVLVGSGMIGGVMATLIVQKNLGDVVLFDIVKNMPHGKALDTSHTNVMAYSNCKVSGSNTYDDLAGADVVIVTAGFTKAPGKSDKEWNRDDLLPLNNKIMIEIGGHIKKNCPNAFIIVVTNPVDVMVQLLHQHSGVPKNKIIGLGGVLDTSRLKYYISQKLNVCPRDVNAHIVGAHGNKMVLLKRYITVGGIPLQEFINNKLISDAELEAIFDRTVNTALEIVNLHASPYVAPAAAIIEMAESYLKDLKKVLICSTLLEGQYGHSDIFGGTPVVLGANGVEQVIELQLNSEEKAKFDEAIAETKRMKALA

Assay [4] can be described thus: inhibition of 3D7 malaria parasite growth – strain 3D7 (AID 2306).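 Also: 0% = DMSO wells and 100% = chloroquine plus artemisinin control wells.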 Particulars: P. falciparum 3D7 erythrocytic growth, LDH absorbance, 72 h; at 2 µM; active compounds read high.
Assay [5] addresses Calcium-dependent protein kinase 1 (Plasmodium falciparum (isolate 3D7)) (UniProt P62344). Put plainly: PfCDPK1 kinase inhibitors, biochemical, TCAMS library (AID 1159585; cut-off not given, nearly all actives have IC50 up to about 0.98 µM;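 also: inhibitors leave more ATP so luminescence rises with inhibition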). Particulars: recombinant PfCDPK1, Kinase-Glo ATP depletion luminescence.
Assay [6] has as its target Plasmodium falciparum protein kinase 6 (PK6, PF3D7_1337100) (UniProt Q8IDW1). The experiment in a line: PfPK6 kinase inhibitors, biochemical, TCAMS library (AID 1159586). Particulars: recombinant PfPK6, Kinase-Glo ATP depletion luminescence. (In Kinase-Glo more light means more ATP remaining.)
In assay [7] the target is Protein kinase 7 (PK7), Plasmodium falciparum 3D7 (PF3D7_0213400) (UniProt Q7YTF7). The experiment in a line: inhibition of Plasmodium PK7 catalytic activity – biochemical, TCAMS antimalarial set, Kinase-Glo luminescence (AID 1159587). Particulars: recombinant PfPK7, Kinase-Glo ATP depletion luminescence.
Chain of Protein kinase 7 (PK7), Plasmodium falciparum 3D7 (PF3D7_0213400) (Q7YTF7 1-343): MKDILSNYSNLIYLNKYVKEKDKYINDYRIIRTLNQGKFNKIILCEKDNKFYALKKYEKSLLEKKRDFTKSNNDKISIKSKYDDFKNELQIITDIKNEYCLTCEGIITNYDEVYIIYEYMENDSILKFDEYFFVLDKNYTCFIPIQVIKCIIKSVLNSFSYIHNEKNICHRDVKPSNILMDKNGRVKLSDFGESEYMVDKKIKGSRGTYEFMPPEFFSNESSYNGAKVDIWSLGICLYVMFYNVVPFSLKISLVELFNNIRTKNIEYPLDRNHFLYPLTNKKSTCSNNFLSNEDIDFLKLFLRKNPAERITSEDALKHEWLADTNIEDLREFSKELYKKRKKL
The target of assay [8] is Calcium-dependent protein kinase 4 (Plasmodium falciparum (isolate 3D7)) (UniProt Q8IBS5). Put plainly: PfCDPK4 kinase inhibitors, biochemical, TCAMS library (AID 1159588; cut-off not given, nearly all actives have IC50 up to about 0.91 µM). Particulars: recombinant PfCDPK4, Kinase-Glo ATP depletion luminescence.
Chain of Calcium-dependent protein kinase 4 (Plasmodium falciparum (isolate 3D7)) (Q8IBS5 whole entry, looked up): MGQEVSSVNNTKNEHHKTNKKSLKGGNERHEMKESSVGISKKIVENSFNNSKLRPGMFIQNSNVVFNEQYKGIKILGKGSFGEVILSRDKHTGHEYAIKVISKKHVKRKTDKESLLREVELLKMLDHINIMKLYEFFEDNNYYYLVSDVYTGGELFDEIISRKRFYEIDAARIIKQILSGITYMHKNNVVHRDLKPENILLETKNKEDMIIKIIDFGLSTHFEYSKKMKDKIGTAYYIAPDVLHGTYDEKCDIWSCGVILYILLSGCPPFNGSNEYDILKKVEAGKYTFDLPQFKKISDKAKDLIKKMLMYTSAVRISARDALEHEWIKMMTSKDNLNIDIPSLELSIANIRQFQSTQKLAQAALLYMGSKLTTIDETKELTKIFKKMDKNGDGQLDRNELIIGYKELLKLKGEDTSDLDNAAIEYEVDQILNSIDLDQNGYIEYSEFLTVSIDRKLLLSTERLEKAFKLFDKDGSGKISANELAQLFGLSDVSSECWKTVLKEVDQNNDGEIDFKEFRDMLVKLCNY

Each structure is given as a SMILES string. Unmarked numbers belong to inactive results. For some of these results: Measured potencies and affinities stand elsewhere. Active and inactive are the calls of the source. Unless noted, no rule for the calls is given here.

Chain of Calcium-dependent protein kinase 1 (Plasmodium falciparum (isolate 3D7)) (P62344 whole entry, looked up): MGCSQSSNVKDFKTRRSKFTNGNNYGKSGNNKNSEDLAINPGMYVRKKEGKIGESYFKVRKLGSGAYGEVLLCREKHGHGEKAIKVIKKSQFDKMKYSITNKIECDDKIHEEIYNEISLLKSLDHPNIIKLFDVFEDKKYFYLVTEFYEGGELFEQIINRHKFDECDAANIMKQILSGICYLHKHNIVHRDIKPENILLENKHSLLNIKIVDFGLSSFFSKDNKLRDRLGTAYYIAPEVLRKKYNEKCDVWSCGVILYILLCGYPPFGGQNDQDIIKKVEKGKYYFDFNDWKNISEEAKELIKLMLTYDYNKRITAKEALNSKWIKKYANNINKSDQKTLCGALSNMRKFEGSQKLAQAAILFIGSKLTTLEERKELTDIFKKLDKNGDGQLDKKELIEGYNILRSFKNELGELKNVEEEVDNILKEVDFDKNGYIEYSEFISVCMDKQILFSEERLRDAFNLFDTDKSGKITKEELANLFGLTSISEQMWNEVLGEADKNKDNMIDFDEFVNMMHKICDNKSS
Chain of Plasmodium falciparum protein kinase 6 (PK6, PF3D7_1337100) (Q8IDW1 1-305): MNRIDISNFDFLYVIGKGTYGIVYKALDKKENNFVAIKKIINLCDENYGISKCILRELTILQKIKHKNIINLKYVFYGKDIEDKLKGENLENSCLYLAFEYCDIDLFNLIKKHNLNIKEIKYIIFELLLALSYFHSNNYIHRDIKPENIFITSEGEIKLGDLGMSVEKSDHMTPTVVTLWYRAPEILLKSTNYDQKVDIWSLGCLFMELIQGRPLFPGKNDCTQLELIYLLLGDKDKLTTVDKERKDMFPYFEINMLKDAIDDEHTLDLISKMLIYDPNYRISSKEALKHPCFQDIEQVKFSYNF

As for `CC1(C)N=C(N)N=C(N)N1OCCOc1cccc(C(F)(F)F)c1`, the results for the growth inhibition in assay [1] and in assay [4] were 97% (active) and 93% (active), respectively. In addition, the results for the inhibition in assay [2] and in assay [3] were 67% (active) and -2%, respectively. Besides, the outcome in assay [5], in assay [6], in assay [7] and in assay [8] was inactive.
With `CCN(CC)CCOc1ccc(N(Cc2ccc(C(C)(C)C)cc2)C(=O)c2ccc(Cc3ccccc3)cc2)cc1OC`, the growth inhibition was 73% (active) in assay [1] and 99% (active) in assay [4]. Besides, the inhibition (in general, the change of the read-out against control, counted positive when it falls) was 5% in assay [2] and 0% in assay [3]. For the same molecule, the result in assay [5], in assay [6], in assay [7] and in assay [8] was inactive.
For `CCCNCc1ccc(-c2ccc(CNC3Cc4ccccc4C3)cc2)nc1`, the growth inhibition was 32% in assay [1] and 97% (active) in assay [4]. In addition, the inhibition in assay [2] was 23%; in assay [3], 1%. Moreover, the outcome in assay [5], in assay [6], in assay [7] and in assay [8] was inactive.
Consider `COc1cc2c(cc1OCCN1CCC(N3CCCC3)CC1)N(C(=O)/C=C/c1ccccc1Cl)CC2`, for which the growth inhibition in assay [1] was 68% (active); in assay [4], 100% (active). The figures for the inhibition in assay [2] and in assay [3] were 38% and -7%, respectively. In addition, the outcome in assay [5], in assay [6], in assay [7] and in assay [8] was inactive.
With `O=C(CC1CCCC1)Nc1ccc2c(c1)CCC2`, the growth inhibition was -2% in assay [1] and 93% (active) in assay [4]. The inhibition is -1% in assay [2] and 2% in assay [3]. For the same molecule, the result in assay [5], in assay [6], in assay [7] and in assay [8] was inactive.
On to `COc1cc(Cc2cnc(N)nc2N)cc(OCCCOc2ccccc2)c1OC`, for which the values for the growth inhibition in assay [1] and in assay [4] were 2% and 94% (active), respectively. Further, the inhibition in assay [2] was 7%; in assay [3] it was -4%. Further, the outcome in assay [5], in assay [6], in assay [7] and in assay [8] was inactive.
On to `CN(C)c1ccc(-c2csc(C(=O)NC3CCN(Cc4ccc(C(C)(C)C)cc4)C3)c2)cc1` (stereo not given), for which the growth inhibition in assay [1] is 50% (active); in assay [4], 99% (active). Also, the inhibition was 26% in assay [2] and -1% in assay [3]. Besides, the result in assay [5], in assay [6], in assay [7] and in assay [8] was inactive.
As to `O=C(Nc1ccc(Br)cc1)N(CCN1CCOCC1)CC(O)COCc1ccc(F)cc1` (stereo not given), the growth inhibition in assay [1] is 3%; in assay [4], 90% (active). The inhibition was 5% in assay [2] and -1% in assay [3]. Besides, the result in assay [5], in assay [6], in assay [7] and in assay [8] was inactive.
In the case of `Cc1cc(C2CCN(CCCCNC(=O)c3ccc(-c4ccc(C(F)(F)F)cc4)cc3)CC2)c(C)cc1OCCO`, the values for the growth inhibition in assay [1] and in assay [4] were 3% and 99% (active), respectively. In addition, the results for the inhibition in assay [2] and in assay [3] were 31% and 2%, respectively. The result in assay [5], in assay [6], in assay [7] and in assay [8] was inactive.
As for `Cc1cc(OCCN2CCCCC2)ccc1NC(=O)c1cccc2c(=O)n(Cc3ccc(Cl)cc3)cnc12`, the growth inhibition was 56% (active) in assay [1] and 88% (active) in assay [4]. Moreover, the inhibition in assay [2] was 100% (active); in assay [3] it was 0%. Also, the result in assay [5], in assay [6], in assay [7] and in assay [8] was inactive.
For the molecule `COc1ccc(Nc2ccnc3cc(-c4ccccn4)ccc23)cc1OC`, the growth inhibition is 26% in assay [1] and 91% (active) in assay [4]. In addition, the inhibition is 14% in assay [2] and 1% in assay [3]. For the same molecule, the result in assay [5], in assay [6], in assay [7] and in assay [8] was inactive.
For the molecule `c1ccc(CNCc2cccc(-c3ccc(-c4nc5ccccc5[nH]4)s3)c2)cc1`, the growth inhibition in assay [1] is 63% (active); in assay [4], 95% (active). Further, the inhibition in assay [2] is 8%; in assay [3] it was 3%. Moreover, the outcome in assay [5], in assay [6], in assay [7] and in assay [8] was inactive.
Take `CNCCCn1c(N(C)C)nc2cc(-n3cnc4cc(-c5ccc(Cl)cc5)sc4c3=O)ccc21`: the results for the growth inhibition in assay [1] and in assay [4] were 27% and 86% (active), respectively. For the same molecule, the inhibition was 39% in assay [2] and 1% in assay [3]. In addition, the outcome in assay [5], in assay [6], in assay [7] and in assay [8] was inactive.
In the case of `O=C(Nc1ccc2c(c1)CCCN2S(=O)(=O)c1cccs1)c1cc([N+](=O)[O-])ccc1Cl`, the growth inhibition was 95% (active) in assay [1] and 93% (active) in assay [4]. In addition, the figures for the inhibition in assay [2] and in assay [3] were 29% and 3%, respectively. Also, the result in assay [5], in assay [6], in assay [7] and in assay [8] was inactive.
As for `COc1c(C2CCN(CCCCNC(=O)c3ccc(-c4ccc(Cl)cc4)c(O)c3)CC2)ccc2c1CCCC2`, the values for the growth inhibition in assay [1] and in assay [4] were 99% (active) and 102% (active), respectively. Further, the inhibition in assay [2] is 91% (active); in assay [3] it was -5%. The result in assay [5], in assay [6], in assay [7] and in assay [8] was inactive.
Take `Cc1cc(-c2nc3ccc(C(=O)NCc4ccccc4)cc3n2C2CCN(C(=O)c3ccc(-c4ccccc4)cc3)CC2)ccn1`: the growth inhibition in assay [1] is 97% (active); in assay [4], 95% (active). Also, the inhibition was 36% in assay [2] and 1% in assay [3]. Moreover, the outcome in assay [5], in assay [6], in assay [7] and in assay [8] was inactive.
Regarding `CCC(ON1C(N)=NC(N)=NC1(C)C)c1ccc(Cl)cc1` (stereo not given), the growth inhibition in assay [1] is 90% (active); in assay [4] it was 91% (active). For the same molecule, the inhibition in assay [2] was 68% (active); in assay [3] it was 3%. Also, the result in assay [5], in assay [6], in assay [7] and in assay [8] was inactive.
Take `COc1cccc(-c2ccc(C(=O)NC3CCN(Cc4ccc(N(C)C)cc4)CC3)s2)c1`: the growth inhibition in assay [1] was 20%; in assay [4] it was 81% (active). Further, the inhibition in assay [2] was 8%; in assay [3], -1%. The outcome in assay [5], in assay [6], in assay [7] and in assay [8] was inactive.
Take `Oc1ccc(CCNCCCCCCNCCc2ccc(-c3ccccc3)cc2)cc1O`: the growth inhibition in assay [1] is 8%; in assay [4], 101% (active). Further, the inhibition in assay [2] was 72% (active); in assay [3], 1%. Moreover, the outcome in assay [5], in assay [6], in assay [7] and in assay [8] was inactive.
In the case of `COc1cc(F)c2ncc(Cl)c(CCN3CCC(NCc4ccc5c(c4)OCCO5)CC3)c2c1`, the results for the growth inhibition in assay [1] and in assay [4] were 92% (active) and 97% (active), respectively. Also, the inhibition was 35% in assay [2] and -7% in assay [3]. Moreover, the outcome in assay [5], in assay [6], in assay [7] and in assay [8] was inactive.

These data come from PubChem BioAssay.
